Assay outcomes from PubChem.
JMJD2A Tudor – qHTS Assay for Inhibitors of JMJD2A-Tudor Domain. AID 504339, 2011. 390,000 compounds, 4.4% hits. AlphaScreen JMJD2A-Tudor / H3K4me3 peptide binding. Potency, µM (top dose mostly 114 µM), for the others: top-dose activity change, negative = inhibition, usual class: inhibitors. Lysine-specific demethylase 4A (Homo sapiens), O75164; note: potency is the fitted concentration of half-maximal effect; % is set by controls: 0 for no effect and ±100 for the full control effect; nearly all actives have a fitted effect of over 50% in size
Target sequence (O75164 whole entry, looked up, the tested form may be a part): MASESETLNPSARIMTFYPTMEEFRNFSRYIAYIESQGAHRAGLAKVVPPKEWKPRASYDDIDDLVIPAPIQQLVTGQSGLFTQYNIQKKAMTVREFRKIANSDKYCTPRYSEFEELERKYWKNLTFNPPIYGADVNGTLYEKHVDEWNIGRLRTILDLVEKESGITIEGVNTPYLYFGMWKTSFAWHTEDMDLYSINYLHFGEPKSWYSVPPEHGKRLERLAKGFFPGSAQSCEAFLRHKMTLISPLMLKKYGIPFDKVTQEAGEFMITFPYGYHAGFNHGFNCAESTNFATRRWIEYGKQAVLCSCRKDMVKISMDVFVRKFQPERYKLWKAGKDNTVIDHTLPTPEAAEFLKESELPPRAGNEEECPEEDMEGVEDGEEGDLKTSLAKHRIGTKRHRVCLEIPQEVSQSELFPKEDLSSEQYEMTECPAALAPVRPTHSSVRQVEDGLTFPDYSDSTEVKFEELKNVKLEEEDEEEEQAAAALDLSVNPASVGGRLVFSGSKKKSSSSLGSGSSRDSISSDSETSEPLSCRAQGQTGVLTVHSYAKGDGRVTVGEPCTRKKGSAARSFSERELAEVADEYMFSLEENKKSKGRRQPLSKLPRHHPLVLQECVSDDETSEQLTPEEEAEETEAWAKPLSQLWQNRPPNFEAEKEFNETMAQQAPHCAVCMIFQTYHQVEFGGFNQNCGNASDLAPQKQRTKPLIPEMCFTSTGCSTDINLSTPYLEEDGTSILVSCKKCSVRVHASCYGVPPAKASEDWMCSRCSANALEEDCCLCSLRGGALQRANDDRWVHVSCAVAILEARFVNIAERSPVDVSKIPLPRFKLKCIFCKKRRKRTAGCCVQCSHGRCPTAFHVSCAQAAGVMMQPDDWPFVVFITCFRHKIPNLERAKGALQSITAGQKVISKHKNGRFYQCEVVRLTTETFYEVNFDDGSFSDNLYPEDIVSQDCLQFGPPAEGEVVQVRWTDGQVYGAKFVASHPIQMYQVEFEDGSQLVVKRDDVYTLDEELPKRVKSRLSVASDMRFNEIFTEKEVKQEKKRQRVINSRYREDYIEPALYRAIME
PI5P4Ka inh – qHTS for Inhibitors of phosphatidylinositol 5-phosphate 4-kinase (PI5P4K); Phosphatidylinositol 5-phosphate 4-kinase type-2 alpha (Homo sapiens), P48426; max response, %; 330,000 compounds, 1.2% hits; AID 652105, 2013; PI5P4Kalpha enzyme, ADP-Glo luminescence, 60 min; hits give low values; active = max response of -50% or lower; inconclusive = between -30% and -50%; inactive = -30% or higher; note: value at the top dose of about 77 µM; % is set by controls: 0 for no effect and ±100 for the full control effect
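ADP-Glo luminescence end-point after a 60 min room-temperature kinase reaction. PI5P4Kalpha and substrate in HEPES pH 7.4 buffer with EGTA, 0.1% CHAPS and 5% DMSO; ATP at 5 microM final.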
BAZ2B block – qHTS Assay for Inhibitors of BAZ2B; AlphaScreen BAZ2B-H3K14Ac peptide displacement; Bromodomain adjacent to zinc finger domain protein 2B (Homo sapiens), Q9UIF8; AID 504333, 2011; 360,000 compounds, 4.4% hits; Potency, µM (titrated, usually from 114 µM), for inactives: at the top dose activity change, negative = inhibition, usual class: inhibitors; note: potency is the fitted concentration of half-maximal effect; % is set by controls: 0 for no effect and ±100 for the full control effect; nearly all actives have a fitted effect of over 60% in size
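Complex of BAZ2B and biotin-H3K14Ac (50 nM apiece) forms over 30 min at RT, then faces library compounds up to 110 uM for another 30 min; AlphaScreen beads added, 20 min dark incubation, luminescence read.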
HP1b binding inh – HTS for Inhibitors of HP1-beta Chromodomain Interactions with Methylated Histone Tails. Chromobox protein homolog 1 (Homo sapiens), P83916. AlphaScreen HP1-beta / biotin-H3K9me3 peptide binding. Potency, µM (doses to about 114 µM), inactives show at the highest dose activity change, negative = inhibition, most hits filed as inhibitors. 390,000 compounds, 0.56% hits. AID 540317, 2011; note: potency is the fitted concentration of half-maximal effect; nearly all actives have a fitted effect of over 70% in size
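AlphaScreen: HP1-beta (50 nM) preformed 30 min with biotin-H3(1-18)K9me3 peptide (50 nM) in PBS pH 7.4, 0.01% Tween-20. Compound added for 30 min at RT, then streptavidin donor/nickel chelate acceptor beads (10 ug/mL) for 30 min.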
PLK1 PBD inh – qHTS for Inhibitors of PLK1-PDB (polo-like kinase 1 - polo-box domain): Primary Screen | 360,000 compounds, 2.8% hits | Serine/threonine-protein kinase PLK1 (Homo sapiens), P53350 | Plk1 PBD binding of FITC phosphopeptide, fluorescence polarization | AID 720504, 2013 | Potency, µM, for the others: max response, negative = inhibition, hits mostly inhibitors; note: potency is the fitted concentration of half-maximal effect; series mostly up to about 57 µM; % is set by controls: 0 for no effect and ±100 for the full control effect; nearly all actives have a fitted effect of over 65% in size
G9a block – qHTS Assay for Inhibitors of Histone Lysine Methyltransferase G9a. Histone-lysine N-methyltransferase EHMT2 (Homo sapiens), Q96KQ7. G9a H3K9 monomethylation, AlphaScreen, 2 h. Potency, µM (highest dose often 102 µM), for inactives: top-dose activity, negative = inhibition, usual class: inhibitors. 350,000 compounds, 8.8% hits; note: potency is the fitted concentration of half-maximal effect; % is set by controls: 0 for no effect and ±100 for the full control effect; nearly all actives have a fitted effect of over 75% in size
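Step 1: enzyme (final 20 nM) with compound, 15 min RT. Step 2: substrate peptide 500 nM and SAM 20 uM, 2 h RT. Step 3: anti-H3K9me1 antibody and AlphaScreen beads, 10 min, then plate read.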
* hit, by the source's call; ? = inconclusive; / = no result shown; [ ] = another dose, or the depositor's remark. This is a sample that favours compounds with a hit; in the whole collection about 12% have one here. Unless noted, calls come from the whole dose curve; as a rule, active = well fitted curve in the direction sought with a large enough effect; inconclusive = small, poorly fitted or top-dose-only effect, or another doubt; inactive = no such curve, though single readings can be large; an effect the other way counts as inactive or inconclusive.

SMILES	JMJD2A Tudor	PI5P4Ka inh	BAZ2B block	HP1b binding inh	PLK1 PBD inh	G9a block
O=C(CCCN1C(=O)/C(=C\c2cccs2)SC1=S)Nc1ccc(C(=O)O)cc1	-31%	-23	?	-6%	-26%	-40%
Cc1cc(C)n2c(Nc3c(C)cccc3C)c(-c3ccccn3)nc2n1	/	2	/	/	1%	/
CCOC(=O)c1[nH]c(C)c(CCC(=O)NCc2ccc(OCC)cc2)c1C	-28%	/	-15%	20%[57 µM]	/	-16%[59 µM]
COc1ccccc1CNC(=O)COc1ccc(S(=O)(=O)N2CCCC2)cc1	-4%	1	-1%	8%	-16%	-7%
CCOC(=O)c1ccc(Cl)c(S(=O)(=O)N2CCCC2)c1	2%[11.4 µM]	-11	-6%	11%	21µM*	/
c1ccc(-c2csc3nnc(SCc4ccc5c(c4)OCCO5)n23)cc1	-12%	-2	1%	25%	-3%	-17%[59 µM]
O=C(NCCOc1ccccc1F)C1CC(=O)N(Cc2ccccc2)C1 (stereo not drawn)	-18%	-7	/	13%	-5%	/
CCC(=O)Nc1nc2nc(C)cc(=O)n2[nH]1	32µM*	-2	56µM*	5%	-1%	-20%[59 µM]
Cc1[nH]c2ccc(F)cc2c(=O)c1SC(F)(F)C(F)C(F)(F)F (stereo not drawn)	-9%	6	10%	28%	-18%	32µM*
Cc1cc(Cl)ccc1NC(=O)CS(=O)(=O)c1cccc2nsnc12	?	/	-6%	10%[57 µM]	/	8%[59 µM]
CC(=O)Nc1ccc(NC(=O)C2CCCN2S(=O)(=O)c2ccc3c(c2)CCCC(=O)N3)cc1 (stereo not drawn)	3%	/	?	30%	/	?
CC(=O)N(C)C1=C(O)c2ccccc2C(=O)C1=O	-29%	/	?	11%	-2%	79µM*
N#Cc1ccc(C(=O)Nc2nnc(-c3ccco3)o2)cc1	79µM*	6	18µM*	35%	-6%	-30%
COCCn1c(CN2CCc3ccccc3C2)nc2c1c(=O)n(C)c(=O)n2C	-2%	-1	-5%	33%	-8%	/
CC1CCN(CC(=O)Nc2ccc(S(=O)(=O)NC3CC3)cc2)CC1	20µM*	0	50µM*	?	6%	14µM*
O=c1[nH]c2ccccc2c(O)c1-c1ccccc1[N+](=O)[O-]	-14%[11.4 µM]	-6	-24%	6%	24µM*	-5%
Cc1cc(NCCCn2ccnc2)n2nc(-c3ccc(Cl)cc3)cc2n1	?	6	45µM*	4%	-6%	/
c1ccc(-c2nc(NCc3ccco3)c3ccccc3n2)nc1	-34%[11.4 µM]	0	45µM*	25%	-15%	?
O=C1C(=O)c2ccccc2C(O)=C1c1ccccc1F	-24%	-18	?	-16%	-7%	?
CSc1ccccc1C(=O)Nc1cccc([N+](=O)[O-])c1	-31%	-6	?	8%	-20%	?
COc1ccc(-c2cnc(C)o2)cc1S(=O)(=O)Nc1ccc(C)c(F)c1	-33%	/	?	-9%	/	-6%[59 µM]
COc1ccc(NC(=S)NNc2ccc(S(=O)(=O)Nc3ccccc3C(=O)O)cc2[N+](=O)[O-])cc1	?	-71*	7.1µM*	11µM*	8.4µM*	/
CN(C)c1ccc(NC(=O)CSc2nnc(C3CCCCC3)n2N)cc1	?	-3	?	19%	-10%	40µM*
CCCc1nnc(NC(=O)CN2CCN(C)CC2)s1	-20%	-6	79µM*	35%	-3%	?
